NPR1 antag – antagonists of human natriuretic peptide receptor Npr1; HEK293 hNpr1 GloSensor cGMP, ANP-stimulated luminescence; Potency, µM (doses to about 46.3 µM), hits mostly inhibitors; 76,000 tested, 1.6% active; AID 1347048; calls by dose curve; also: nearly all actives have a fitted effect of over 60% in size
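Compound pre-incubated 30 min at room temperature on GloSensor-loaded HEK293 cells stably carrying hNpr1 and the pGS-40F cGMP biosensor. Stimulation uses hNppA at 0.1 nM final; luminescence is taken at baseline and 20 min post-agonist.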
3T3 cytotox – NIH 3T3 cell cytotoxicity; Potency, µM (series often up to 96.7 µM), actives largely listed as inhibitors; 94,000 tested, 4.3% active; NIH 3T3 viability, CellTiter-Glo ATP luminescence, 48-72 h; also: nearly all actives have a fitted effect of over 55% in size
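First NIH 3T3 cells are plated at 400 cells/well; next compound is pinned in; then plates incubate 48 or 72 hr at 37 °C; finally CellTiter-Glo is added and luminescence read after 10 min.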
GPT2 inhibitor – GPT2 alanine aminotransferase inhibition. Q8TD30. Recombinant GPT2, coupled pyruvate oxidase/HRP Amplex Red fluorescence. 100,000 tested, 0.25% active. Potency, µM (highest dose often 57.7 µM), most hits filed as inhibitors; also: nearly all actives have a fitted effect of over 60% in size
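Inhibition is scored from Amplex Red fluorescence generated when pyruvate oxidase and HRP act on pyruvate released by GPT2. Reactions contain 10ng/uL enzyme, 250uM a-KG and 2mM L-alanine and run 30 min at room temperature.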
HEK cytotox – HEK 293 cell cytotoxicity. HEK 293 viability, ATP luminescence (CellTiter-Glo), 48-72 h. Potency, µM (top dose mostly 115 µM), actives largely listed as inhibitors. 94,000 tested, 6.6% active. AID 1345083; also: nearly all actives have a fitted effect of over 60% in size
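HEK 293 seeded at 250 cells/well receive compound via pintool. After 48 or 72 hr at 37 degree Celsius, 5% CO2 and 95% humidity, CellTiter-Glo is dispensed and luminescence read following 10 min at room temperature.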
FLuc inh – blocks purified firefly luciferase enzyme activity. purified P. pyralis luciferase, luminescence, biochemical. Potency, µM (top dose mostly 115 µM), hits mostly inhibitors. 76,000 tested, 2.5% active; also: nearly all actives have a fitted effect of over 65% in size
Target sequence (P08659 whole entry, looked up): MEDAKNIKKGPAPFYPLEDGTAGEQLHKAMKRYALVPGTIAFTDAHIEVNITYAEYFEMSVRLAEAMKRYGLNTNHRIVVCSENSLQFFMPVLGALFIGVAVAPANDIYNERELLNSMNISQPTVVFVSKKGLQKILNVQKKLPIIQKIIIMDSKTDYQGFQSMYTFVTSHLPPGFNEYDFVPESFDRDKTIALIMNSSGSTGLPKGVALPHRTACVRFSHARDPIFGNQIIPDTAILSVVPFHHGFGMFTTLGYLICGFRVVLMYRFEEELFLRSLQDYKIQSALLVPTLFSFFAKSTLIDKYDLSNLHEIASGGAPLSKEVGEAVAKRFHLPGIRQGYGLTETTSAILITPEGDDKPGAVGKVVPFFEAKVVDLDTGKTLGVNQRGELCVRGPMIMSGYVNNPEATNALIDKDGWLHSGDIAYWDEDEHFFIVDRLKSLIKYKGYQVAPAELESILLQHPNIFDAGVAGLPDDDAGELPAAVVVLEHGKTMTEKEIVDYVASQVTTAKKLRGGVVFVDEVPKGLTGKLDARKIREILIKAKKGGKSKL
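Luminescence read by CCD imaging after purified firefly luciferase (10nM final) was added to substrate buffer holding 10uM D-luciferin and 10uM ATP, pH 7.5, pre-dosed with compound.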
Numbers stand for hits; - = inactive; ? = inconclusive; . = not tested or not shown. Most compounds without a hit are left out; they make up all but 10% or so of the library. Unless noted, calls follow the shape of the dose curve; as a rule, active = well fitted curve in the direction sought with a large enough effect; inconclusive = small, poorly fitted or top-dose-only effect, or another doubt; inactive = no such curve, though single readings can be large; an effect the other way counts as inactive or inconclusive.

SMILES	NPR1 antag	3T3 cytotox	GPT2 inhibitor	HEK cytotox	FLuc inh
O=C(Cc1ccc(Cl)cc1)N1CCC(c2n[nH]c(=O)n2Cc2ccc(F)cc2)CC1	-	?	-	-	-
Cc1ccc([S+](=O)([O-])NCCNC(=O)c2ccc(-c3cncnc3)cc2)cc1	.	-	.	-	.
Cc1nn2c(c1-c1cccc3cn[nH]c13)N(C(=O)Cc1ccccc1)CCC2	-	45µM	-	-	-
O=C(c1nc2cccnc2n(Cc2ccccc2)c1=O)N1CCOCC1	.	-	-	-	.
Cc1noc(C)c1Cn1cc2c3c(cccc31)[C@H](CC(C)C)N[C@H](C(=O)NCc1ccco1)C2	-	20µM	-	?	-
O=C(NCc1cccs1)c1nc2sccn2c1-c1cccnc1	.	?	-	-	.
O=C(NC1CCN(c2nccc(Nc3ccccc3Cl)n2)CC1)C1CCCC1	.	28µM	-	?	.
CCOC(=O)N1[C@@H](c2ccccc2)[C@@H](C(=O)O)C[C@]12CCCCN(CCOC)C2=O	.	?	.	-	.
O=C(Cc1cccc(O)c1)N1CC(CNc2ccccc2)C2(C1)CN(c1ccccc1)C2 (centres undefined)	-	22.4µM	-	31.6µM	-
C[S+](=O)([O-])CCn1ncc2cc(OCC3CCN(Cc4cccs4)CC3)ccc21	-	?	-	?	63.1µM
COc1ccc(F)cc1-c1ccc(CN2CCCCC2C(=O)NCCc2ccc(Cl)cc2)cc1 (centres undefined)	.	?	.	31.6µM	.
Cc1cc(C)cc(C(=O)N2CCc3[nH]nc(C(=O)N(C)C)c3C2)c1	-	-	-	-	-
CC(C)c1ccc(C(=O)NC[C@@H]2CC[C@H]3C[C@@H]2C3(C)C)cc1	-	?	-	?	-
COCc1ncc(C)n1C1CCN(C(=O)CCc2c[nH]c3ccccc23)C1 (centres undefined)	.	-	-	-	.
COCC(=O)NC1CCN(Cc2cccc(-c3ccccc3OC)c2)CC1	.	-	-	-	.
CCOC(=O)[C@@H]1CN(C(=O)NC2CCCC2)[C@H]2c3ccc(OC)cc3O[C@@H]12	.	?	.	50.1µM	.
CCN(Cc1ccccc1)C(=O)CCC[C@@H]1[C@H]2CCCN3CCC[C@@H](CN1C(=O)c1ccccc1)[C@@H]23	-	-	-	?	-
COc1ccc(F)cc1-c1ccc(CN2CCCCC2C(=O)NC2CCC2)cc1 (centres undefined)	.	?	.	35µM	.
Cc1ccc([S+](=O)([O-])N2CCCC(C(=O)N3CCC4(CC3)CC(=O)Nc3ccccc3O4)C2)cc1 (centres undefined)	.	?	-	35µM	.
CCNC(=O)N1CC(Oc2cccc(-c3nc(-c4ccccc4)no3)c2)C1	-	?	-	35.5µM	-
CCCN(C)c1nccnc1OC1CCN(C(=O)c2ccc(OC)cc2)C1 (centres undefined)	-	-	-	45µM	40µM
COCCCn1c(=O)c(C(=O)NCc2cccc(Cl)c2)nc2cccnc21	.	?	-	-	.
COc1ncccc1-c1cnc2n[nH]c(-c3ccc(F)cc3C)c2n1	-	32µM	-	?	-
O=C(NCc1ccccc1Cl)C1CCCN(Cc2cccc(-c3ccsc3)c2)C1 (centres undefined)	.	12.6µM	.	22.4µM	.
COc1ccc(CCN2CCCC3(C2)C(=O)N(C)C(=O)N3C)cc1 (centres undefined)	.	-	-	-	.
SMILES	NPR1 antag	3T3 cytotox	GPT2 inhibitor	HEK cytotox	FLuc inh
O=C1CC2(CCN(C(=O)C3CCCN3C(=O)c3ccc(F)cc3)CC2)Oc2ccccc2N1 (centres undefined)	.	-	-	-	.
COc1cccc(CN2CCC3(COc4ccccc4C(=O)N3)C2)c1 (centres undefined)	-	40µM	-	89µM	-
CCCc1noc(-c2nc(-c3ccc4c(c3)OCO4)no2)n1	-	-	-	-	12.6µM
O=C(NCCc1ccccc1)C1CCN(C(=O)c2ccc(-c3cccs3)cc2)CC1	.	-	.	-	.
O=C(c1nc(-c2ccc(F)cc2)c2cnccn12)N1CCOCC1	-	-	-	-	-
COc1cccc(NC(=O)Cn2c(C)ccc(NC(=O)Nc3ccc(C)cc3)c2=O)c1	?	?	-	79µM	1µM
CC(C)NC(=O)N1CCCC1C(=O)N1CCCC(c2nc3ncccc3[nH]2)C1 (centres undefined)	.	-	-	-	.
O=C(c1nc(-c2ccccc2)c2ccccn12)N1CCOCC1	-	?	-	89µM	-
COC(=O)[C@@H]1Cc2c([nH]c3ccccc23)[C@H]2C[C@@H](NCCN3CCOCC3)C[C@@H](c3ccc(F)cc3)N21	-	?	-	28µM	-
Cc1noc(-c2cn(C3CCN(C(=O)c4ccc(C)s4)CC3)nn2)n1	-	-	-	-	-
CNC(=O)c1cc(C2CC2)nc2onc(C3CCCN3C(=O)c3cccnc3)c12 (centres undefined)	.	-	.	-	.
O=[S+]([O-])(c1cccs1)N1CC(Oc2ccc(F)c(F)c2)C1	.	-	-	-	.
CCCCN1CCN(c2nc(-c3ccccc3)nc3c2CCNC3)CC1=O	-	?	-	79.4µM	-
CNC(=O)c1cc(C2CC2)nc2c1c(C1CCN([S+](=O)([O-])c3ccc(C)cc3)C1)nn2C (centres undefined)	.	-	.	?	.
CC(O)CNc1ccc(-c2nc(CCCc3ccccc3)no2)cn1 (centres undefined)	-	?	?	?	45µM
Cc1nc(CNC(=O)CCN2Cc3ccccc3OC(c3ccccc3F)C2)cs1 (centres undefined)	-	-	-	-	-
C#CCNC(=O)c1cc(-c2ccccc2OC)c2nncn2n1	.	-	-	-	.
CC1=C[C@@H](CN(C)CCc2ccccn2)[C@H](C(C)C)C[C@H]1Cc1nnc(-c2ccncc2)o1	-	?	-	79µM	-
COc1cccc2sc(NC(=O)c3ccc4c(c3)OCCN(C3CCC3)C4)nc12	?	?	-	32µM	?
Cc1nn(-c2ccccc2)c2c1C(C(C)C)N(C1CCN(C(=O)c3ccncc3)C1)C2=O (centres undefined)	.	-	.	?	.
NC(=O)c1cccc(-c2ncc3c(n2)OCCN(c2ccccc2)C3=O)c1	-	?	-	?	44.7µM
CCNC(=O)N1CC(Oc2ccc(-c3nc(C)no3)cc2)C1	-	-	-	?	-

High-throughput results from PubChem.
